Source: PubChem BioAssay (National Center for Advancing Translational Sciences (NCATS))
Pin1 inhibitor = qHTS Assay to Find Inhibitors of Pin1. Peptidyl-prolyl cis-trans isomerase NIMA-interacting 1 (Homo sapiens), Q13526. Pin1 FP peptide displacement, HiFluor488, 10 min. Potency, µM (doses to about 115 µM), for inactives: at the highest dose activity, negative = inhibition, usual class: inhibitors. hit rate 0.009% among 390,000; active = well fitted inhibition curve with a large enough effect in the polarisation, with a control signal flat, not every such curve was filed as active; inconclusive = small, poorly fitted or top-dose-only effect, or effect the other way, or a change in a side signal; inactive = no such curve, though single readings can be large or run the other way; the % refers to the polarisation; also: potency is read from the fitted curve at half-maximal effect; % is scaled to controls: 0 for no effect and ±100 for the full control effect
Target sequence (Q13526 whole entry, looked up): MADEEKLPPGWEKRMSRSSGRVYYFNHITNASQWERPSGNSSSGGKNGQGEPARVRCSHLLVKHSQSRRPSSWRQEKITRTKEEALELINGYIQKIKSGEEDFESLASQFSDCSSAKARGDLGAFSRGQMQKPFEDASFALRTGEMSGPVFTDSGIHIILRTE
PTHR1 ag = qHTS for PTHR1 Agonists: Primary Screen; Parathyroid hormone/parathyroid hormone-related peptide receptor (Homo sapiens), Q03431; HEK293 GP2 PTHR1 cells, GloSensor cAMP luminescence, 1 h; Potency, µM (highest dose often 115 µM), inactives show at the highest dose activation, hits mostly activators; hit rate 0.075% among 410,000; AID 743266, 2014; also: potency is read from the fitted curve at half-maximal effect; nearly all actives have a fitted effect of over 55% in size
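HEK-293-derived GP2 cells expressing PTHR1 and a GloSensor cAMP reporter, 3,000/well, plated overnight, given luciferin plus IBMX (each 0.5 mM as added) for 1 h at 37 °C, then compound for 1 h at 37 °C. Luminescence was read after 15 min at room temperature.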
HEK293 tox = qHTS of GLP-1 Receptor Inverse Agonists: Cytotox Screen. HEK293 cAMP-luciferase reporter cells, luminescence, 24 h. Potency, µM (highest dose often 38.3 µM), for inactives: top-dose activity change, negative = inhibition, usual class: inhibitors. hit rate 0.13% among 410,000;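 also: loss of luciferase light is scored as toxicity; potency is read from the fitted curve at half-maximal effect; % is scaled to controls: 0 for no effect and ±100 for the full control effect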
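Here, cytotoxicity is scored as loss of luminescence. The MLSMR collection was tested on cells seeded in medium containing 10% Nu serum, with a 24 hr compound exposure preceded by 12 hours of culture.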
GLP1R inv ag = qHTS of GLP-1 Receptor Inverse Agonists (Inhibition Mode). Glucagon-like peptide 1 receptor (Homo sapiens), P43220. HEK293 GLP-1R CRE-luciferase, luminescence, 24 h; GLP-1R form is constitutively active. Potency, µM (titrated, usually from 38.3 µM), for inactives: at the highest dose activity change, negative = inhibition, actives largely listed as inhibitors. hit rate 1.6% among 410,000; also: potency is read from the fitted curve at half-maximal effect; % is scaled to controls: 0 for no effect and ±100 for the full control effect; nearly all actives have a fitted effect of over 55% in size
Target sequence (P43220 whole entry, looked up): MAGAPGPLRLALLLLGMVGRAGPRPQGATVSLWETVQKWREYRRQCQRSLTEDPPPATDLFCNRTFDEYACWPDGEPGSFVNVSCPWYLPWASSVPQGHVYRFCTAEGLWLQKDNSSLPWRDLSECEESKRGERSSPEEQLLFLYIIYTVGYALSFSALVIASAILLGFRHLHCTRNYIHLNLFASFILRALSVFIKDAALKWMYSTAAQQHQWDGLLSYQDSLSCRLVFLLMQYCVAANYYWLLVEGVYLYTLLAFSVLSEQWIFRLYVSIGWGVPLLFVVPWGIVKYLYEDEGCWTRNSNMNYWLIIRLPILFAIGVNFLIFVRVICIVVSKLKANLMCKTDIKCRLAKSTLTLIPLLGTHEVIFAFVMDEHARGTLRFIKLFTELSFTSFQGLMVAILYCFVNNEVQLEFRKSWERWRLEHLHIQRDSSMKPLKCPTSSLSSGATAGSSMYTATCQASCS
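HEK293 cells stably co-expressing a cAMP-responsive luciferase reporter and constitutively active GLP-1R were seeded, incubated 12 h, then exposed to compounds for 24 h at 37 C. Luminescence was read 12 min after detection reagent; inverse agonists lower signal.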
miR-21 reporter = qHTS Assay for Modulators of miRNAs and/orActivators of miR-21; HeLa miR-21 FLuc reporter, luciferase, 48 h; Potency, µM (series often up to 38.3 µM), for the others: top-dose activity change, positive = activation, hits mostly activators; 340,000 tested, under 10 active; AID 2288, 2010;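 also: % of control where 0% means no effect; miR-21 action dims this reporter so a rising signal means less miR-21 action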
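HeLa cells endogenously expressing miR-21, stably carrying CMV-driven firefly luciferase with a downstream miR-21 binding site, 2000 cells/well. Titrations up to approximately 40 uM, 48 hours; luciferase luminescence read.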
GLP1R ag = qHTS of GLP-1 Receptor Agonists; Potency, µM (doses to about 45.6 µM), for the others: at the top dose activation, actives largely listed as activators; hit rate 0.007% among 380,000; HEK293 GLP-1R CRE-luciferase, luminescence, 4-6 h; cells express a hypersensitive GLP-1R form; Glucagon-like peptide 1 receptor (Homo sapiens), P43220; also: potency is read from the fitted curve at half-maximal effect; % of control where 0% means no effect
The depositor's hits bear a star; i = inactive; ? = inconclusive; . = no result given; [ ] = remark or other dose. The list is not random: actives were taken first. Their share in the collection is about 1.7%. Unless noted, calls follow the shape of the dose curve; as a rule, active = well fitted curve in the direction sought with a large enough effect; inconclusive = small, poorly fitted or top-dose-only effect, or another doubt; inactive = no such curve, though single readings can be large; an effect the other way counts as inactive or inconclusive.

SMILES	Pin1 inhibitor	PTHR1 ag	HEK293 tox	GLP1R inv ag	miR-21 reporter	GLP1R ag
CC(C)(C)C(=O)NCCc1nc2ccccc2n1CCCCOc1ccc(Cl)cc1	?	-38.2%	-21.0%	10µM*	?	.
O=C(Nc1ccnn1C1CCN(CCCC2CCCC2)CC1)c1ccccc1Cl	-1.4%	-11.7%	-21.8%	10µM*	6.1%	4.8%
COc1cccc(C2c3c(ncn(-c4ccccc4C#N)c3=N)Oc3ccc4ccccc4c32)c1 (stereo not given)	5.2%	.	.	.	.	.
CN(CC(=O)Nc1ccc(Cl)cc1)CC(=O)Nc1sc2c(c1C(N)=O)CCC2	.	-0.9%	-52.6%	3.98µM*	.	1.8%
Cc1occc1-c1nnc(SCC(=O)NC2CCCC2)n1-c1ccccc1	-20.6%	i	-3.6%	11.2µM*	-3.2%	0.4%
COc1ccc(CC2(CO)CCN(Cc3cc4ccccc4o3)CC2)cc1	4.2%	-25.7%	-2.7%	10µM*	9.5%	24.5%
Cc1ccc(S(=O)(=O)N2CCN(c3nc(-c4cnccn4)nc4ccccc34)CC2)cc1	-3.6%	.	.	.	.	.
COC(=O)CSc1nc(N2CCCCC2)c2c(c1C#N)CCCC2	-2.2%	i	20.6%	10µM*	-2.3%	-1.1%
CCOC(=O)C1CCC(CN(Cc2ccc(OC)cc2)S(=O)(=O)c2ccc(F)c(C(=O)Nc3c(C)cccc3C)c2)CC1 (stereo not given)	-1.4%	i	-1.0%	2µM*	3.3%	.
O=C(NCc1ccccn1)c1cc(-c2ccc(-c3ccccc3)cc2)nc2ccccc12	8.5%	-34.7%	-8.0%	2µM*	18.3%	3.1%
O=C(O)/C=C/c1ccc([N+](=O)[O-])o1	-22.7%	-0.2%	-14.0%	6.5%	-4.6%	0.7%
COCc1nc2ccccc2n1Cc1ccc(C(C)(C)C)cc1	?	-11.7%	4.7%	?	-44.9%	.
COC(=O)c1sccc1NC(=O)CSc1ccccc1NS(=O)(=O)c1ccc(Cl)cc1	1.4%	-13.9%[57.5 µM]	-16.3%	10µM*	15.2%	-0.2%
CCCCCCC(O)C/C=C\CCCCCCCC(=O)O (stereo not given)	.	.	.	.	.	1.0%
C[C@@H]1CN([C@@H](C)CO)C(=O)c2ccccc2-c2ccccc2CO[C@@H]1CN(C)S(=O)(=O)c1ccc(C(F)(F)F)cc1	.	-23.1%	-42.3%	10µM*	.	9.6%
Cc1cc(-c2ccccc2)nc(Oc2cccc(C(F)(F)F)c2)c1S(C)(=O)=O	?	i	7.1%	10µM*	-0.4%	7.2%
O=C(Cc1ccccc1)Nc1c(C(=O)Nc2ccccc2F)oc2ccccc12	-10.9%	-46.9%	1.3%	6.7%	-8.2%	1.1%
CC(C)NCC(O)(c1ccc(Cl)cc1)c1ccc(Cl)cc1	-3.8%	i	-8.3%	12.6µM*	10.3%	16.7%
CCCCCCC(O)(c1ccc(OC)cc1)C(CN1CCOCC1)c1ccccc1 (stereo not given)	-13.7%	-35.4%	?	?	25.0%	5.8%
CC(C)(C)NCC(O)(c1ccc(Cl)cc1)c1ccc(Cl)cc1	0.2%	-14.6%	?	4.47µM*	-4.9%	0.4%
COc1ccc(C2=C(C)C(=NCCCN3CCN(c4cc(Cl)ccc4C)CC3)NS2(=O)=O)cc1	-0.4%	i	-5.1%	8.91µM*	-17.5%	.
COc1ccccc1C(O)(c1ccccc1)C(CN1CCOCC1)c1ccccc1 (stereo not given)	-2.3%	i	-12.4%	10µM*	?	-2.3%
CCOc1c(Cl)cc(C(=O)Nc2ccccc2-c2ccccc2)cc1Cl	-0.1%	-12.6%	38.1%	8.91µM*	-3.4%	-5.5%
CCCCNC(=O)Cn1c(SCc2ccccc2C)nc2ccncc21	0.1%	.	.	.	.	.
N#CN1CCC(NS(=O)(=O)c2cccc(C(F)(F)F)c2)CC1	-3.0%	.	.	.	.	.
SMILES	Pin1 inhibitor	PTHR1 ag	HEK293 tox	GLP1R inv ag	miR-21 reporter	GLP1R ag
Cc1ccc(N(CC(O)Cn2c3ccccc3c3ccccc32)S(=O)(=O)c2ccc(F)cc2)cc1 (stereo not given)	?	-71.9%	1.7%	-6.0%	?	.
N#Cc1c(SCC(=O)O)nc(N2CCCCC2)c2c1CCCC2	-5.0%	-18.2%	-5.4%	-3.9%	-5.3%	3.7%
CN1c2ccccc2C(O)=C(C(=S)Nc2ccc(F)c(Cl)c2)S1(=O)=O	-5.3%	-40.3%	10.6%	10µM*	18.8%	-25.9%
C=C[C@]1(C)C[C@H]1[C@H](NP(=O)(c1ccccc1)c1ccccc1)c1ccccc1	-2.6%	-4.2%	1.5%	-5.0%	-3.1%	-1.7%
O=C1[C@@H]2Cc3c([nH]c4ccccc34)C(c3ccccc3)N2C(=O)CN1C1CC1 (stereo not given in full)	4.3%	5.9%	185.1%	-3.2%	0.3%	5.7%
C=CCn1c(COc2ccccc2)nnc1SC(C)C(=O)N/N=C/c1cc(Cl)ccc1O (stereo not given)	?	-12.9%	-9.7%	8.91µM*	18.6%	-16.6%
COc1ccc(Cn2c(C(=O)O)c(CNCc3ccco3)c3ccc(OC)cc32)cc1	2.5%	i	-29.4%	2.2%	10.3%	1.0%
Cc1cccc(NC(=O)CSc2nc3ccc(NC(=O)CSc4nnnn4-c4ccccc4)cc3s2)c1C	.	.	.	.	-1.1%	.
CCOc1ccc(CN2CCC(C(=O)Nc3cccc(-c4ccn[nH]4)c3)CC2)cc1Cl	-5.5%	18.0%	?	10µM*	15.7%	-1.1%
Fc1ccc(NC(=S)N/N=C/c2ccc(F)c(F)c2)cc1	-0.7%	-18.0%	5.8%	?	-24.9%	7.1%
OCCN1CCN(C2CCC(c3ccc(F)cc3)c3ccc(F)cc32)CC1 (stereo not given)	-5.8%	-22.5%	?	2µM*	.	0.9%
O=C(Nc1cccc2cccnc12)c1ccc(Br)cc1	-5.0%	.	.	.	.	.
COc1ccc(C2=NC3(CCCCCC3)N(CC(=O)Nc3cccc(Cl)c3)C2=O)cc1	5.5%	-36.6%	-26.2%	11.2µM*	?	.
CC(NC(=O)c1cccc(NC(=O)c2nsc3ccccc23)c1)c1ccccc1 (stereo not given)	11.1%	i	2.2%	?	-6.7%	.
C/C(=C\[C@@H](NP(=O)(c1ccccc1)c1ccccc1)c1ccccc1)CO[Si](c1ccccc1)(c1ccccc1)C(C)(C)C	26.9%	-2.9%	-12.3%	7.94µM*	.	-5.3%
